# Data published in PubChem BioAssay AID837 (The Scripps Research Institute Molecular Screening Center, 2007).
# Activity calls are given as the source filed them.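 Rule for the calls: active = relative FRET score above 0.01, or acceptor fluorescence over 30% below the sample-well median; inactive = the rest.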
# Target: Protein Rev (Human immunodeficiency virus type 1 group M subtype B (isolate WMJ22)) (UniProt P05866)
# Assay: disruptors of Rev peptide-RRE RNA complex – biochemical, FRET, acceptor and relative FRET calls, confirmation (AID 837);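 note: relative FRET combines rise in Cy5 acceptor with fall in fluorescein donor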
# Details: Fl-Rev peptide / Cy5-RRE RNA FRET, 1536-well; at 8 µM
# Protein Rev (Human immunodeficiency virus type 1 group M subtype B (isolate WMJ22)), sequence (P05866 whole entry, looked up): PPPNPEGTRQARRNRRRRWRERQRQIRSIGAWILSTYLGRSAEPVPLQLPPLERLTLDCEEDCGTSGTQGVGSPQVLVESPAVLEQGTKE
row,SMILES,outcome
1,CCCCN1CCc2c1nc1ccc(Br)cc1c2N,inactive
2,CCCCN1C(=O)Cc2c1nc(N)c1c(N)nc(N(CCC)CCC)c(C#N)c21,inactive
3,Cc1ccsc1C1NC(=O)c2c(sc3c2CCN(C)C3)N1 (stereo not given),inactive
4,c1ccc(CSc2ncnc3c2cnn3Cc2ccccc2)cc1,inactive
5,CCN(CC)CCCNC(=O)c1cc(-c2ccc(Cl)cc2)on1,inactive
6,CN(CC(O)COc1ccc(OCC(O)CN(C)C2CCCCC2)cc1)C1CCCCC1 (stereo not given),inactive
7,CC(=O)c1ccc(NC(=O)c2ccc3nc(-c4ccco4)c(-c4ccco4)nc3c2)cc1,inactive
8,CC(C)(C)CC(C)(C)NCC(O)COc1c(F)cc(Br)cc1F (stereo not given),inactive
9,Cc1ccc(C2C3=C(NCCN=C3c3ccccc3)C(=O)N2c2ccccc2)cc1 (stereo not given),inactive
10,CCC(C)(C)c1ccc(OCCN2C(=O)NC(C)(C)C2=O)cc1,inactive
11,Cc1ccc(C)n1-c1sccc1C(=O)O,inactive
12,COc1ccc(Nc2nc(N3CCCCC3)c3ccccc3n2)cc1,inactive
13,COc1ccccc1Nc1nc(N)nc(CN(C)C2CCCCC2)n1,inactive
14,Cc1occc1C(=O)Nc1sc2c(c1C(N)=O)CCC(C(C)(C)C)C2 (stereo not given),inactive
15,Cc1cc(-c2nc3c4c5c(sc4[nH]c(=O)n3n2)CCC5)c(C)o1,inactive
16,Cn1nc(SCC(=O)O)sc1=S,inactive
17,CN1/C(=C\C=Nc2ccc3ccccc3c2)C(C)(C)c2ccccc21,inactive
18,COc1ccc(NC(=O)Nc2ccc(N(C)C)cc2)cc1,inactive
19,CC1=NN(c2ccccc2)C(=O)C1N=Nc1ccc(N)cc1 (stereo not given),active; fluoresces like the acceptor
20,Nc1nc(CN2CCCCCC2)nc(Nc2ccc(F)cc2)n1,inactive

row,SMILES,outcome
1,c1ccc(COc2ccc(OCCCN3CCCCC3)cc2)cc1,inactive
2,C[n+]1c2n(c3ccccc31)N=C(c1ccc(Cl)cc1)CS2,active
3,CCOC(=O)[C@@H]1CCNC[C@@H]1c1ccccc1,inactive
4,COC(CNc1cc(=O)oc2ccccc12)OC,inactive
5,O=C(Cn1cnc2ccccc2c1=O)N1CCOCC1,inactive
6,CCCCCCC1CC(CSC(=N)N)OC1=O (stereo not given),inactive
7,CC(C)CN=c1cc(-c2ccccc2)oc2ccc(Cl)cc12,active
8,CCCCOC(=O)Cn1c(=N)n(CCC)c2ccccc21,inactive
9,CC(C)(c1ccccc1)c1ccc(OCCCNCCO)cc1,inactive
10,N#Cc1c(NCCN)nc(-c2ccco2)c2c1CCCC2,inactive
11,Cc1c(Cl)cccc1Nc1nc(N)nc(CN2CCCCCC2)n1,inactive
12,CCCn1c(=N)c(C(=O)NCc2ccc3c(c2)OCO3)cc2c(=O)n3cccc(C)c3nc21,inactive
13,CCN(CC)CCCNC(=O)c1cc(-c2ccc(Cl)c(Cl)c2)on1,inactive
14,C=CCn1c(=N)n(CC(O)COc2ccc(OC)cc2)c2ccccc21 (stereo not given),inactive
15,CCOC(=O)Cn1c(=N)n(Cc2ccccc2)c2ccccc21,inactive
16,CC(=O)c1ccc2c(c1)c1ccccc1n2CC(C)C,inactive
17,Cc1nc(Nc2ccc(F)cc2)[nH]c(=O)c1CCC(C)C,inactive
18,CC1CC(C)CN(Cc2nc(N)nc(Nc3ccccc3)n2)C1 (stereo not given),inactive
19,CCCCNCCCOc1cccc(Cl)c1Cl,inactive
20,CCOC(=O)c1cnc(SC)nc1Sc1ccccc1Cl,inactive
